Screening data as filed in PubChem BioAssay.
Most compounds without a hit are left out; they make up all but 4% or so of the library.
TRPM1 prom inh – inhibitors of MITF-dependent TRPM1 promoter reporter, primary screen, cell-based, SK-MEL-5, single point, luciferase; AID 488899, 2010; 330,000 tested, 0.83% active; inhibition, % at 12.5 µM; SK-MEL-5 TRPM1 promoter luciferase, 24 h;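 active = mean inhibition across replicates of 60% or more, whatever share of single replicates reaches that level; inconclusive = some that reach 60%, reason not given; inactive = mean inhibition across replicates below 60%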
esBAF inh – Bmi1 luciferase reporter increase in mESCs, primary screen, esBAF inhibitor project, mouse ES cells, Bmi1 luciferase knock-in, single point; reporter increase, % at 12.5 µM; 24 h; 100% = twice the neutral-well signal; 350,000 tested, 2% active; AID 602393, 2012; in the data active = activation above about 40%; inconclusive = no clear call, values can overlap the other calls;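 note: a rise in the Bmi1 reporter signal indicates esBAF inhibition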
EBV LMP1 NFkB – EBV LMP1-driven NF-kappaB luciferase reporter inhibitors, primary screen, cell-based, luminescence, single point; LMP1-induced NF-kappaB luciferase reporter cells; 350,000 tested, 0.69% active; inhibition, % at 12.5 µM; in the data active = inhibition above about 41%; inconclusive = no clear call, values can overlap the other calls
MITF TRPM1 HTS – activators of MITF-driven TRPM1 promoter reporter, primary screen, cell-based, SK-MEL-5, luciferase, single point. 300,000 tested, 0.75% active. SK-MEL-5 TRPM1-promoter luciferase, 24 h; % of positive control, neutral wells = 0. AID 588334, 2011. activation, % at 12.5 µM;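 active = mean activation of at least 80% with every replicate also reaching 80%; inconclusive = mean reaches 80% but some replicate falls short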
Statin myotox sup – suppressors of statin myotoxicity in C2C12 myotubes, primary screen, cell-based, single point, plate reader | C2C12 myotubes + simvastatin, ATP luminescence, 48 h; scaled: DMSO 0, geranylgeraniol control 100 | rescue of ATP level, % at 7.49 µM | 330,000 tested, 0.78% active;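 active = mean ATP rescue above about 67%, or every replicate alone reaching that limit, limit read from the data, passing the limit was not always enough; inconclusive = no clear call, values can overlap the other calls; inactive = mean under the limit and some replicate under it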;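 note: myotubes were challenged with 10 µM simvastatin during compound exposure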
Wnt act – Wnt/beta-catenin pathway activators, primary screen, cell-based, plate reader, single point | Wnt/beta-catenin reporter cell assay, activator | AID 743398, 2014 | activation, % at 9.35 µM | 300,000 tested, 1.2% active; in the data active = activation above about 30%, passing the limit was not always enough; inconclusive = no clear call, values can overlap the other calls
Large screens that a line does not name were inactive.

c1ccc(CCCN2CCOCC2)cc1	none (no result: MITF TRPM1 HTS)
O=C(c1ccccc1)c1cccn1CC(=O)N1CCCCCC1	Statin myotox sup 110 (no result: Wnt act)
O=C(CCl)N(c1ccc(Cl)cc1)c1c[nH]c2ccccc12	TRPM1 prom inh 83.9, EBV LMP1 NFkB inconclusive (no result: MITF TRPM1 HTS, Wnt act)
O=C(C=Cc1ccccn1)c1ccccc1O	TRPM1 prom inh 88
c1ccc(OCCSc2nnc3sc4ccccc4n23)cc1	EBV LMP1 NFkB 70.1
O=C(/C=C/c1ccco1)Nc1nc(-c2ccccc2)cs1	Wnt act 37 (no result: esBAF inh, Statin myotox sup)
CCC(=O)OCCNc1cc(Sc2nc3ccccc3[nH]2)c2nonc2c1[N+](=O)[O-]	TRPM1 prom inh 72 (no result: esBAF inh, Statin myotox sup)
CN(C)S(=O)(=O)c1cccc(NC(=O)CSc2nc3c(cc2C#N)C(=O)CC(C)(C)C3)c1	TRPM1 prom inh 68 (no result: esBAF inh, Statin myotox sup)
O=C(C[C@H]1CC[C@@H]2[C@H](COC[C@@H](O)CN2Cc2ccc3c(c2)OCO3)O1)Nc1ccc(-c2ccccc2)cc1	none (no result: TRPM1 prom inh, EBV LMP1 NFkB, MITF TRPM1 HTS, Wnt act)
CCCN1[C@H](C(=O)OC)[C@@H](CO)[C@@H]2Cn3c(ccc(-c4ccc(OC)cc4)c3=O)[C@@H]21	none (no result: TRPM1 prom inh, EBV LMP1 NFkB, MITF TRPM1 HTS, Wnt act)
COC(=O)C1=C(C)N(Cc2ccccc2)C(=NCc2cccc(C(F)(F)F)c2)N[C@H]1c1cccc(C(F)(F)F)c1	TRPM1 prom inh 96.0 (no result: Wnt act)
CN(C)C(CNC(=O)c1cc2ccccc2oc1=O)c1ccccc1 (stereo not given)	esBAF inh 51, MITF TRPM1 HTS 99
CCOC(=O)c1ccc(NC(=O)Nc2ccccn2)cc1	esBAF inh 59, MITF TRPM1 HTS 102
C[C@@H]1CN([C@@H](C)CO)C(=O)c2cccc(NC(=O)C3CCOCC3)c2O[C@H]1CN(C)CC1CC1	none (no result: TRPM1 prom inh, EBV LMP1 NFkB, MITF TRPM1 HTS, Wnt act)
Cc1noc(C)c1S(=O)(=O)Nc1ccc2c(c1)C(=O)N([C@@H](C)CO)C[C@H](C)[C@H](CN(C)CC1CC1)OCCCC[C@@H](C)O2	none (no result: TRPM1 prom inh, EBV LMP1 NFkB, MITF TRPM1 HTS, Statin myotox sup, Wnt act)
COC(=O)C1=C(O)/C(=C/c2ccc(OCC(=O)Nc3ccc(OC)cc3)cc2)N=C1C	none (no result: TRPM1 prom inh, MITF TRPM1 HTS)
Cc1cc(=S)[nH]c2c(C)cccc12	Statin myotox sup 74 (no result: Wnt act)
O=C(Nc1ccc2c(c1)CCC2)c1ccccc1F	Wnt act 30 (no result: esBAF inh, Statin myotox sup)
C[C@@H]1CN([C@@H](C)CO)C(=O)c2cc(Br)cnc2O[C@H]1CN(C)C(=O)c1cccnc1	none (no result: TRPM1 prom inh, EBV LMP1 NFkB, MITF TRPM1 HTS, Statin myotox sup, Wnt act)
Cc1cccc(OCC(=O)NCc2ccccc2)c1	none
CCOC(=O)C1CCN(c2c(N3CCN(c4ccccc4OC)CC3)c(=O)c2=O)CC1	none
Cc1cc(/C=C(\C#N)C(=O)NCc2ccco2)c(C)n1C1CCCC1	esBAF inh 53.2, Wnt act 39.4
CCN1CCN(CCNC(=O)c2ccc3nc(-c4cccc(C)c4)c(-c4cccc(C)c4)nc3c2)CC1	TRPM1 prom inh 86.6
CC(=O)Nc1ccc2[nH]ccc2c1	none
O=C(c1ccco1)N1CCN(S(=O)(=O)Cc2ccc(Cl)cc2)CC1	Wnt act 41.5 (no result: esBAF inh, Statin myotox sup)
C[C@@H]1CN([C@H](C)CO)C(=O)c2c(c3ccccc3n2C)-c2ccccc2CO[C@@H]1CN(C)C	none (no result: TRPM1 prom inh, EBV LMP1 NFkB, MITF TRPM1 HTS, Wnt act)
CCc1nc(SCC(=O)Nc2cc(C)on2)c2c(C)c(C)sc2n1	Statin myotox sup 130 (no result: Wnt act)
CCN(CC)C(=O)c1ccc2nc3ccccc3nc2c1	none (no result: esBAF inh, Statin myotox sup)
COc1ccc(OCc2cc(C(=O)N(C)Cc3cc(C)no3)no2)c(Cl)c1	esBAF inh 48
Cc1ccc2nc(-c3ccc(NS(=O)(=O)c4ccc(F)c(F)c4)cc3)sc2c1	Wnt act 38 (no result: esBAF inh, Statin myotox sup)
CC1(C)C(c2ccc(Cl)cc2)=[N+]([O-])C2(CCCC/C2=N\O)N1O (stereo not given)	Statin myotox sup 116.3 (no result: Wnt act)
Cn1nccc1C(=O)Nc1cc(Cl)ccc1Cl	none (no result: TRPM1 prom inh, EBV LMP1 NFkB, MITF TRPM1 HTS)
N#CCn1cnc2sc(-c3ccccc3)cc2c1=O	none (no result: esBAF inh, Statin myotox sup)
CCN1CCCC1CNC(=O)c1cc(COc2ccc(C)c(C)c2)on1 (stereo not given)	esBAF inh 45
CC(=O)Nc1ccc(S(=O)(=O)Nc2ccc3nc(C)sc3c2)cc1	Statin myotox sup 90 (no result: esBAF inh)
O=C(Nc1ccc(Br)cn1)c1ccc(Br)s1	Wnt act 38
S=C(NCc1cccs1)Nc1ccccc1	none (no result: esBAF inh, Statin myotox sup)
CCN(CC)C(=O)c1nc(-c2cccc3ccccc23)no1	esBAF inh 70, Wnt act 75 (no result: TRPM1 prom inh, MITF TRPM1 HTS)
O=C1N(C2CCCC2)C[C@@H]2C[C@@H](c3cccn3-c3nccs3)N3CCC[C@@]123	none (no result: esBAF inh, Statin myotox sup)
COc1ccc(C=O)cc1CSc1nnc(COc2cccc3cccnc23)o1	Statin myotox sup 138 (no result: Wnt act)
C/C(=C\c1ccccc1F)C(=O)c1c(C)cc(C)[nH]c1=O	none
CCc1nnc(NC(=O)CSc2ncnc3c2cnn3-c2ccc(OC)cc2)s1	Wnt act 38
CCCNC(=O)C[C@H]1C[C@H]2c3cc(NC(=O)C4CCOCC4)ccc3O[C@H]2[C@H](CO)O1	none (no result: TRPM1 prom inh, EBV LMP1 NFkB, MITF TRPM1 HTS, Wnt act)
O=C(c1ccco1)N1CCN(S(=O)(=O)/C=C/c2ccccc2)CC1	EBV LMP1 NFkB 49.2
O=C(O)c1ccc(-n2cncn2)c([N+](=O)[O-])c1	EBV LMP1 NFkB 49.3
O=C(CSc1nnc(-c2ccc(Cl)cc2)o1)N1CCOCC1	esBAF inh inconclusive, MITF TRPM1 HTS 97.1
C=CCn1cccc(C(=O)Nc2ccc(OC)cc2)c1=O	none (no result: esBAF inh, Statin myotox sup)
COc1c(C)cc(C(O)c2ncc(-c3ccccc3Cl)[nH]2)cc1C (stereo not given)	none (no result: TRPM1 prom inh, EBV LMP1 NFkB, MITF TRPM1 HTS)
COc1ccc(NC(=O)C2CCN(c3nc(-c4ccc(OC)cc4)no3)CC2)cc1	none (no result: TRPM1 prom inh, MITF TRPM1 HTS)
C[C@H](CO)N1C[C@H](C)[C@@H](CN(C)C(=O)NC2CCCCC2)OCCCC[C@H](C)Oc2ccc(NC(=O)Nc3cccc4ccccc34)cc2C1=O	Statin myotox sup 122 (no result: TRPM1 prom inh, EBV LMP1 NFkB, MITF TRPM1 HTS, Wnt act)
CCOc1ccc(/C=N/NC(=O)Nc2ccccc2)cc1	MITF TRPM1 HTS 122 (no result: esBAF inh, Statin myotox sup)
Cc1cc(C(=O)OCC(=O)NC2CC2)ccc1[N+](=O)[O-]	none
O=C1C(O)=CC(=C(c2ccccc2)c2ccccc2)c2ccccc21	TRPM1 prom inh 61
COc1ccc(CN2CCCC(N3CCN(c4cccc(Cl)c4)CC3)C2)cc1OC (stereo not given)	none (no result: MITF TRPM1 HTS)
CCN(CC)C(=O)C(=O)N/N=C/c1ccc(Cl)cc1Cl	none (no result: esBAF inh, Statin myotox sup, Wnt act)
COc1ccc(NC(=S)c2ccccc2)cc1	esBAF inh 61, MITF TRPM1 HTS 83
COC(=O)C1=C(C)N(Cc2ccc(C(F)(F)F)cc2)C(=NCc2ccccc2)NC1c1cccc(C(F)(F)F)c1 (stereo not given)	none (no result: TRPM1 prom inh, esBAF inh, EBV LMP1 NFkB, MITF TRPM1 HTS, Statin myotox sup)
CC(CCc1ccco1)NC(=O)c1cccc2c1C(=O)N(C1CCCCC1)C2 (stereo not given)	none (no result: esBAF inh, Statin myotox sup)
CC(=O)Oc1cccc(/C=c2\sc3nc(-c4ccco4)nn3c2=O)c1	none (no result: esBAF inh, Statin myotox sup, Wnt act)
COCCCNC(=O)c1ccc(-n2nc(C(F)(F)F)cc2-c2cccs2)cc1	none (no result: esBAF inh, Statin myotox sup)
COc1cccc(NC(=O)c2cc3ccccc3oc2=O)c1	none (no result: MITF TRPM1 HTS)
Brc1ccc(/C=N/Nc2ccccn2)cc1	esBAF inh 70
